19 compounds from the supplement of paper PMC11219838 can be followed below.

Molecules are shown by their SMILES.

This assay concerns Caenorhabditis elegans L1 (N2). Nature of the assay: survival and reproduction score of C. elegans L1 (0: 0-10 living worms, 1: 11-20, 2: 21-50, 3: >50, 4: overgrown) (score 0-4); higher = more worms, less nematicidal, active = 1 or less; extreme values may be limits of the assay. The note with it: 60 µM; 6 days; temperature: 20 °C. Summed up:
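Synchronized C. elegans N2 L1s (about 20 per well) were grown in 96-well plates in liquid NGM with E. coli HB101 and compound at 60 µM final (0.6% v/v DMSO), shaken sealed at 200 rpm and 20 °C for 6 days. The ordinal score for survival and reproduction counted living worms per well under a dissection microscope. The scale ran 0 (0–10 worms) to 4 (overgrown, starved), averaged over two biological replicates.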
Turning to `COc1cccc(CSc2nnc(-c3ccco3)n2C)c1`, the “survival and reproduction score” value was 2 (inactive).
As for `Cc1ccc(-c2nc(-c3ccccc3)no2)cc1`, the “survival and reproduction score” value was 0.5 (active).
Next, `Cc1ccc(-c2noc(-c3ccc(Cl)cc3)n2)cc1`: 4 (inactive); `COc1ccc(Cl)cc1-c1noc(COc2ccccc2C)n1`: 4 (inactive); `Cc1ccc(-c2noc(-c3ccc4c(c3)OCCO4)n2)cc1`: 4 (inactive).
As for `O=C(c1ccccc1-c1nc(-c2ccccc2)no1)N1CCCCC1`, the “survival and reproduction score” value was 4 (inactive).
With `O=C(CSc1nnc(-c2ccc(Cl)cc2)o1)Nc1ccccc1C(F)(F)F`, the “survival and reproduction score” value was 4 (inactive).
For the compound `Cc1ccc(-c2nnc(SCC(=O)NCCc3ccccc3)o2)cc1`, the “survival and reproduction score” value was 4 (inactive).
With `Cc1cc(OC(C)c2nc(-c3ccccn3)no2)ccc1Cl` (centres undefined) the figure was 2 (inactive); with `COc1cccc(-c2nnc(SCC(=O)Nc3cccc(C(F)(F)F)c3)o2)c1`, 4 (inactive).
Next, `O=C(CSc1nnc(-c2ccncc2)o1)Nc1cc(Cl)cc(Cl)c1`: 4 (inactive).
With `COc1ccc(-c2nnc(SCC(=O)OCc3ccccc3)o2)cc1`, the “survival and reproduction score” value was 4 (inactive).
On to `Cc1cccc(-c2noc(-c3cc(Cl)ccc3Cl)n2)c1`, for which the “survival and reproduction score” value was 2 (inactive).
With `Cc1ccc(CSc2nnc(-c3ccco3)o2)cc1`, the “survival and reproduction score” value is 0 (active).
On to `COc1ccccc1-c1nc(-c2cccc(Br)c2)no1`, for which the “survival and reproduction score” value was 4 (inactive).
With `Fc1ccc(-c2nc(-c3ccc(Br)cc3)no2)cc1`, the “survival and reproduction score” value was 3 (inactive).
In the case of `Clc1ccccc1OCc1nc(-c2ccc(Br)cc2)no1`, the “survival and reproduction score” value is 4 (inactive).
As for `COc1ccc(-c2noc(CSc3ccc(C)cc3)n2)cc1`, the “survival and reproduction score” value is 4 (inactive).
Next, `O=C(Nc1ccc(-c2noc(COc3ccccc3Cl)n2)cc1)c1ccccn1`: 4 (inactive).
